Activity calls are given as the source filed them.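 Rule for the calls: active = inhibition above about 23% in any of six single-dose repeats (limit read from the data); inactive = the rest.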
target: Intestinal-type alkaline phosphatase (Homo sapiens) (UniProt P09923); test: suppression of intestinal alkaline phosphatase activity – biochemical, luminescence, single concentration, uHTS hits, confirmation (AID 434927); settings: purified human IAP, CDP-Star luminescence, 30 min; at 8.3 µM; hits give high values;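 note: plate controls were DMSO wells with enzyme for no effect and wells lacking enzyme for full effect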
Sequence (P09923 whole entry, looked up): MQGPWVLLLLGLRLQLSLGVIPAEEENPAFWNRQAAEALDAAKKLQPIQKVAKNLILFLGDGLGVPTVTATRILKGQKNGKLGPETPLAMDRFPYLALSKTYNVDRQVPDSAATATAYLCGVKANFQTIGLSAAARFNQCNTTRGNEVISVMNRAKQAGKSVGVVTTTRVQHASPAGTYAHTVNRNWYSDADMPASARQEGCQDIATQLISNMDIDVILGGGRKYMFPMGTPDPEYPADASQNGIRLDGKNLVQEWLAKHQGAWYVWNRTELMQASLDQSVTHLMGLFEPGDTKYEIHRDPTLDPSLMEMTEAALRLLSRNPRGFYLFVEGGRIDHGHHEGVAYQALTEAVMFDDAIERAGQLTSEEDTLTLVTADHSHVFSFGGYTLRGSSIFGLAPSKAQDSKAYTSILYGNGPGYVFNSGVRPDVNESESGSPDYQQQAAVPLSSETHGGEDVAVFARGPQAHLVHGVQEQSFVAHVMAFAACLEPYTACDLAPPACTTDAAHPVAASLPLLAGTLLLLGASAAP

inhibition, active:
N#C/C(=C\c1ccc(O)c(O)c1)C(=O)c1ccc(O)c(O)c1 74.3%
Cc1ccccc1CNC(=O)c1ccccc1N 37.2%
CC(C)(C)OC(=O)N1CCC(NC(=O)c2[nH]cnc2C(=O)Nc2ccon2)CC1 37%
Cc1ccc(NC(=O)C2CC(=O)Nc3nc4ccccc4n32)c(C)c1 (stereo not given) 38.4%
Cc1ccc(-n2ncc3c(NNC(=O)c4ccco4)ncnc32)cc1C 41.4%
COc1ccc(NC(=O)CCN2CCN(S(=O)(=O)c3cc(Cl)ccc3OC)CC2)cc1 35.6%
O=C(NN1C(=O)/C(=C/c2ccc(O)c([N+](=O)[O-])c2)SC1=S)c1ccccc1Cl 38.9%
Cc1cc2nc(C3CCN(Cc4nnnn4Cc4cccs4)CC3)[nH]c2cc1C 79.3%
Cc1[nH]n(-c2nc(-c3ccccc3)cc(=O)[nH]2)c(=O)c1CCO 47.5%
O=C(O)COn1c(-c2ccc(Cl)cc2)nc2ccc(Cl)cc21 26.6%

inhibition, inactive:
Cc1[nH]n(-c2nc(-c3ccccc3F)cc(=O)[nH]2)c(=O)c1CCO -39.7%
O=c1cc(-c2ccccc2)[nH]n1-c1nc2ccccc2[nH]1 -58.4%
Cc1cccc(-n2ncc3c(NNC(=O)c4ccco4)ncnc32)c1 -74.5%
CC(C)Oc1ccc(C(=O)Nc2ncn[nH]2)cc1 -64.7%
O=C(/C=C/c1ccc(O)cc1)c1ccc(NC2=C(N3CCCCC3)C(=O)c3ccccc3C2=O)cc1 -0.00319%

From PubChem BioAssay AID434927 (Sanford-Burnham Center for Chemical Genomics, 2010)
